This is an account of results in PubChem BioAssay (EPA / NIEHS).

In assay [1] the target is Estrogen receptor (Homo sapiens) (UniProt P03372). The assay is described as follows: OT_ERa_GFPERaERE_0480: Odyssey Thera (OT) 8-hour HeLa Transcription Induction Assay for Estrogen Receptor (AID 2283381; active = hit-call score of the fitted dose curve at least 0.9, where 1 is the maximum; inactive = score below 0.9). In a few lines: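 Fluorescence microscopy with high-content image analysis measures ERE-driven GFP induction in HeLa cells at 8 h post-dose. Increases fitted against DMSO baseline.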

Assay [2] has the same target. Put plainly: OT_ERa_GFPERaERE_0120: Odyssey Thera (OT) 2-hour HeLa Transcription Induction Assay for Estrogen Receptor (AID 2283382). In short, it runs like this:
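Fluorescence-microscopy images of the GFP-ERα/ERE reporter, scored by high-content image algorithms, give the readout. HeLa exposure lasted 2 h, and only signal increase over DMSO was fitted.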

Assay [3] concerns the target Retinoic acid receptor RXR-alpha (Homo sapiens) (UniProt P19793). The assay is described as follows: OT_NURR1_NURR1RXRa_0480: Odyssey Thera (OT) 8-hour HEK293T Protein Complementation Assay for Nurr1/retinoid X receptor (RXR) (AID 2283385). In a few lines:
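Interaction of Nurr1 with RXRα read as reconstituted reporter fluorescence in a HEK293T fragment-complementation system, 8 h post-treatment; increase over DMSO baseline analysed.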

Assay [4] has the same target. The assay is described as follows: OT_NURR1_NURR1RXRa_1440: Odyssey Thera (OT) 24-hour HEK293T Protein Complementation Assay for Nurr1/retinoid X receptor (RXR) (AID 2283386). In a few lines: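 Gain in fluorescence, fitted relative to DMSO, reflects Nurr1–RXRα association in HEK293T cells after 24 h dosing. Bait and prey are each linked to a reporter-protein fragment that reassembles on interaction.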

The target in assay [5] is Peroxisome proliferator-activated receptor gamma (Homo sapiens) (UniProt P37231). Put plainly: OT_PPARg_PPARgSRC1_0480: Odyssey Thera (OT) 8-hour Protein-Complementation Assay for Peroxisome Proliferator-activated Receptor Gamma / SRC-1 Co-activator (AID 2283387).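 Note: nuclear to cytoplasmic split Venus YFP fluorescence ratio reporting PPARg SRC-1 interaction.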 In short, it runs like this:
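Protein-fragment complementation in HEK293T: Venus YFP halves (residues 1-158, 159-239, mutated to IFP1/IFP2) fused to PPARg/SRC-1. 8 h exposure; N/C ratio at 488 nm; DMSO negative control.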

The target is the same in assay [6]. The assay is described as follows: OT_PPARg_PPARgSRC1_1440: Odyssey Thera (OT) 24-hour Protein-Complementation Assay for Peroxisome Proliferator-activated Receptor Gamma/ SRC-1 Co-activator (AID 2283388).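 Note: nuclear to cytoplasmic ratio of reconstituted Venus YFP fluorescence in fixed imaged cells.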 In a few lines: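 Protein-fragment complementation between PPARg and coactivator SRC-1 was measured by fluorescence imaging in transiently transfected HEK293T cells after 24 h treatment. Signal was quantified as N/C ratio in the 488 nm channel, with DMSO as negative control.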

Assay [7] concerns the target Bile acid receptor (Homo sapiens) (UniProt Q96RI1). The assay is described as follows: OT_FXR_FXRSRC1_0480: Odyssey Thera (OT) 8-hour HEK293T Protein-Complementation Assay for Farnesoid X receptor/SRC-1 Co-activator (AID 2283383). In short, it runs like this: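 Binding of FXR to coactivator SRC-1 was read as fluorescence from a reconstituted split reporter in HEK293T cells, 8 h after chemical addition. Only increases in signal versus DMSO were fit.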

Assay [8] has the same target. Put plainly: OT_FXR_FXRSRC1_1440: Odyssey Thera (OT) 24-hour HEK293T Protein-Complementation Assay for Farnesoid X receptor/SRC-1 Co-activator (AID 2283384). In a few lines: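 Protein-fragment complementation: FXR and SRC-1 fused to reporter fragments that reassemble on interaction, read by fluorescence intensity. Human HEK293T cells measured 24 h post-dose; positive-direction fit versus DMSO.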

The nature of assay [9]: CEETOX_H295R_11DCORT: CeeTox H295R High-throughput Steroidogenesis Assay for 11-Deoxycortisol (11DCORT) (AID 2283432; active = hit-call score of the fitted dose curve at least 0.9, where 1 is the maximum; inactive = score below 0.9;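 note: human adrenal H295R cells prestimulated with 10 µM forskolin for 48 h; 11-deoxycortisol secreted into the medium measured by LC-MS/MS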). As to conditions: actives raise or lower the signal. In short, it runs like this: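 Adrenal carcinoma line H295R, run per OECD 456 with minor changes, was forskolin-stimulated (10 uM, 48 h) before a 48 h chemical exposure at 0.1% DMSO. Secreted 11-deoxycortisol was quantified by HPLC-MS/MS.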

Assay [10] can be described thus: CEETOX_H295R_OHPREG: CeeTox H295R High-throughput Steroidogenesis Assay for OH-Pregnenolone (OHPREG) (AID 2283434; active = hit-call score of the fitted dose curve at least 0.9, where 1 is the maximum; inactive = score below 0.9). As to conditions: actives raise or lower the signal. In short, it runs like this: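 H295R, 10 uM forskolin pre-stim 48 h; test chemical 48 h, 0.1% DMSO final. MTBE extraction, reverse-phase C18 HPLC-ESI+ MS/MS of medium. Gain/loss vs DMSO; viability by MTT in same wells.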

Records with an inconclusive call do not appear. Where a structure was tested more than once in an assay, its records may differ in their call. Activity calls are given as the source filed them. Rule for the calls, unless noted: active = hit-call score of the fitted dose curve at least 0.9, where 1 is the maximum; inconclusive = response in the unintended direction; inactive = score below 0.9.

Sequence of Peroxisome proliferator-activated receptor gamma (Homo sapiens) (P37231 whole entry, looked up, the tested form may be a part): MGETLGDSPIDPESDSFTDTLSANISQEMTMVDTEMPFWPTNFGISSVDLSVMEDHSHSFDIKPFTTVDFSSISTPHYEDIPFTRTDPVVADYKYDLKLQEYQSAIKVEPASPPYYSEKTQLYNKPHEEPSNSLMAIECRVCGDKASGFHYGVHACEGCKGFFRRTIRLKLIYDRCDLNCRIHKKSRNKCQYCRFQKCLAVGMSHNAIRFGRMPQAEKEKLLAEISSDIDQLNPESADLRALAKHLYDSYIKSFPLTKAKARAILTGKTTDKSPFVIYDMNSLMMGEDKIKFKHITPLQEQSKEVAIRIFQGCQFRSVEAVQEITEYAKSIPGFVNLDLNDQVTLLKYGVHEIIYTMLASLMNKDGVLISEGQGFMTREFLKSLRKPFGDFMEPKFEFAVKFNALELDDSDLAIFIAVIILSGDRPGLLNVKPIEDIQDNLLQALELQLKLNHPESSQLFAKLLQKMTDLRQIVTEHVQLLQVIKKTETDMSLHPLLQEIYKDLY
Sequence of Retinoic acid receptor RXR-alpha (Homo sapiens) (P19793 whole entry, looked up, the tested form may be a part): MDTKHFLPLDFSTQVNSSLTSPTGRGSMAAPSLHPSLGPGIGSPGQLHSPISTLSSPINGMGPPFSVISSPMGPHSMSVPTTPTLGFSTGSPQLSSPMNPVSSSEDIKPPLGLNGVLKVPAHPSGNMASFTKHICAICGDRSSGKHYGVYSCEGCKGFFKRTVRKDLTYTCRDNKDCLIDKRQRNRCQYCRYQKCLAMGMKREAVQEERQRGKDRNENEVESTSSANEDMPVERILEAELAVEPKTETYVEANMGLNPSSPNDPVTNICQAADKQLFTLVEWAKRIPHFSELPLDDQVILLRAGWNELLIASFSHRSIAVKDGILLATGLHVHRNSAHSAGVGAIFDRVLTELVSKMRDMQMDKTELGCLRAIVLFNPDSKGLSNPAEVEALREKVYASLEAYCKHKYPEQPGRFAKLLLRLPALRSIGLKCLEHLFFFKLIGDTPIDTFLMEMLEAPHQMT
Sequence of Estrogen receptor (Homo sapiens) (P03372 whole entry, looked up): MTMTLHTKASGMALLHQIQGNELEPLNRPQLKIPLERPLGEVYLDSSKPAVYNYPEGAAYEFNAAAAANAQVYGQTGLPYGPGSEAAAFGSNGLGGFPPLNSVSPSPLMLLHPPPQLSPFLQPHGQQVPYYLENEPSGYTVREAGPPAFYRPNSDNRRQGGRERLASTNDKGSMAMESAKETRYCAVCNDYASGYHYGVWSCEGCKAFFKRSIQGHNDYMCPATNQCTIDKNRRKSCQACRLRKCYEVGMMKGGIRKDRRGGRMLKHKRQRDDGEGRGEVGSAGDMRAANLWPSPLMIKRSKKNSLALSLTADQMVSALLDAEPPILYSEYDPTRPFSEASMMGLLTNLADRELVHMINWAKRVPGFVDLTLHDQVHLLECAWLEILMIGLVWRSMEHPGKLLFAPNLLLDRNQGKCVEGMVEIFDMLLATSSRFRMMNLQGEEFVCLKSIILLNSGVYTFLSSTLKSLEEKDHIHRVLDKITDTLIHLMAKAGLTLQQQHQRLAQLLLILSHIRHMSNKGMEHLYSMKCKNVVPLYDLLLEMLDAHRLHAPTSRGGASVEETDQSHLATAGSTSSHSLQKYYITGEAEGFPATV
Sequence of Bile acid receptor (Homo sapiens) (Q96RI1 whole entry, looked up): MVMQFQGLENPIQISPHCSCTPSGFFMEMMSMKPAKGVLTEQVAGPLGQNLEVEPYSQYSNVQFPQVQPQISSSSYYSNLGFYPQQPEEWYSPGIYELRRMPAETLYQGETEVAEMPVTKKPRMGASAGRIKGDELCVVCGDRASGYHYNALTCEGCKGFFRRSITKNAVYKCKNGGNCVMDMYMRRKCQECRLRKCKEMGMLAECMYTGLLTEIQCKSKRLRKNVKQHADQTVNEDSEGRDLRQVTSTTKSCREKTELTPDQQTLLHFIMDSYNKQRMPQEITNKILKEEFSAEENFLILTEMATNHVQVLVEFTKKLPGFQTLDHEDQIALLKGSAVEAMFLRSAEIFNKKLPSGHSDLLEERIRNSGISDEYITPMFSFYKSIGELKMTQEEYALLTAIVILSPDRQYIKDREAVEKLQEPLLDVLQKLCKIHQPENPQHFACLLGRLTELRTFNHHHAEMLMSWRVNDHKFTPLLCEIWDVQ

Turning to `CS(=O)(=O)c1cc(C(F)(F)F)ccc1C(=O)c1cnoc1C1CC1`, the call in [1], in [2], in assay [3], in assay [4], in assay [5] and in [6] was inactive.
With `COP(=S)(OC)Oc1ccc([N+](=O)[O-])c(C)c1`, the call in [1], in [2], in assay [3], in assay [4], in assay [5] and in [6] was inactive. The compound was called inactive in [10]. Further, the AC50 in [7] is 21.3 µM (active); in [8], 29.8 µM (active); in [9] it was 6.36 µM (active).
Turning to `CCOP(=O)(OCC)Oc1nc(Cl)c(Cl)cc1Cl`, the outcome in assay [1], in assay [2], in [3], in [4], in assay [5] and in assay [6] was inactive. Also, the AC50 in assay [4] is 9.87 µM (active).
On to `COP(=O)(OC)O/C(C)=C/C(=O)N(C)C`, for which the compound was classed as inactive in [1], in [2], in assay [3], in [4], in assay [5] and in assay [6].
With `Clc1cccc(C(Cl)(Cl)Cl)n1`, the compound was called inactive in assay [1], in [2], in assay [7], in [8], in assay [3] and in assay [4]. The compound was called inactive in assay [5] and in [6].
On to `CCCN(CC)CC1COC2(CCC(C(C)(C)C)CC2)O1` (stereo unspecified), for which the result in assay [1], in assay [2], in assay [3] and in assay [4] was inactive. Besides, the values for the concentration at half-maximal activity (AC50) in [3], in [9] and in [10] were 50 µM (active), 0.202 µM (active) and 0.131 µM (active), respectively.
Regarding `CSC(=O)c1c(C(F)F)nc(C(F)(F)F)c(C(=O)SC)c1CC(C)C`, the result in [1], in assay [2], in assay [3], in [4], in assay [5] and in assay [6] was inactive. In assay [4], the AC50 is 69.6 µM (active).
On to `CCCCOCN(C(=O)CCl)c1c(CC)cccc1CC`, for which the AC50 in assay [1] was 71.3 µM (active); in assay [7], 50 µM (active); in [8] it was 75.1 µM (active); in assay [4], 76.8 µM (active). For the same compound, the compound was classed as inactive in [2], in assay [3], in assay [4], in [5] and in [6].
On to `CC(C)N1C(=O)N(c2ccccc2)CSC1=NC(C)(C)C`, for which the call in [1], in assay [2], in assay [3], in assay [4], in assay [5] and in assay [6] was inactive. Further, the AC50 in assay [3] was 74.4 µM (active); in assay [4], 80.8 µM (active).
`COCC(C)N(C(=O)CCl)c1c(C)csc1C` (stereo unspecified): the result in [1], in assay [2], in [7], in assay [3], in [4] and in [5] was inactive. The compound was called inactive in assay [6].
Consider `CCNC(=O)NC(=O)C(C#N)=NOC`, for which the call in assay [1], in [2], in assay [7], in assay [3], in assay [4] and in assay [5] was inactive. Also, the compound was called inactive in assay [6]. For the same compound, the AC50 is 23.1 µM (active) in [8] and 29.6 µM (active) in [4].
In the case of `Cc1c(COC(=O)[C@@H]2[C@H](/C=C(\Cl)C(F)(F)F)C2(C)C)cccc1-c1ccccc1`, the compound was called inactive in assay [1], in assay [2], in assay [7], in assay [8], in assay [3] and in assay [4]. In addition, the compound was classed as inactive in [5], in [6] and in [10].
As to `CCOc1nc(F)cc2nc(S(=O)(=O)Nc3c(Cl)cccc3Cl)nn12`, the outcome in assay [1], in assay [2], in assay [3], in assay [4], in [5] and in [6] was inactive.
As to `O=C(O)c1c(Cl)ccc2cc(Cl)cnc12`, the result in assay [1], in assay [2], in [7], in [8], in [3] and in assay [4] was inactive. The result in assay [5] and in assay [6] was inactive.
For `C=CCOC(=O)C(C)(C)OC(=O)c1cc(-n2c(=O)cc(C(F)(F)F)n(C)c2=O)ccc1Cl`, the outcome in assay [1], in assay [2], in assay [3], in assay [4], in [5] and in assay [6] was inactive.
With `CC(C)=CC1C(C(=O)OCc2coc(Cc3ccccc3)c2)C1(C)C` (stereo unspecified), the compound was classed as inactive in [1], in [2], in assay [8], in assay [3], in assay [5] and in [6]. The AC50 was 39.6 µM (active) in [7] and 20.3 µM (active) in assay [4].
